Test [1] is described as follows: qHTS assay to identify small molecule agonists of H2AX - cell viability counter screen (AID 1224847; calls by dose curve;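 further: wild-type CHO-K1 cells; top concentration of the series differs between compounds; nearly all actives have a fitted effect of over 30% in size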). Put shortly:
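After overnight plating of 1000 CHO-K1 cells per well, a 15-concentration compound series was applied for 3 hr at 37C. Luminescence from CellTiter-Glo, read following 30 min at room temperature, reflected cell viability.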

Test [2] can be described thus: qHTS assay to identify small molecule antagonists of the estrogen related receptor (ERR) signaling pathway from Tox21 library (AID 1224848). Further: nearly all actives have a fitted effect of over 50% in size. Further: potency means the concentration at half of the fitted maximal effect. Put shortly: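 Screening used an ERR reporter line supplied by NTP, exposed for 18 h at 37 C to library compounds delivered in DMSO. Signal was luciferase luminescence developed with ONE-Glo at room temperature for 30 min.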
Test [3] in a line: qHTS assay to identify small molecule agonists of the estrogen related receptor (ERR) signaling pathway from Tox21 library (AID 1224849; calls by dose curve; further: nearly all actives have a fitted effect of over 15% in size). The note with it: ERR reporter cell line, ONE-Glo luciferase, 18 h; at 92.4 µM (top of the series). Put shortly:
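ERR cells, 6 h pre-incubation 37 C/5% CO2; cpd in DMSO pinned; 18 h 37 C; ONE-Glo added, 30 min RT; luminescence read. Agonist mode, qHTS.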
In general terms: In qHTS, concentration-response curves come from the screen itself.

The nature of test [4]: qHTS RealTime-Glo MT Cell Viability Assay in HepG2 cells - 24 hour (AID 1224867). Further: nearly all actives have a fitted effect of over 50% in size. Put shortly: (§1)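 Real-time, nonlytic viability: 600 HepG2 cells/well mixed with NanoLuc enzyme plus prosubstrate; 5 h settle, compound (DMSO) added by pintool; luminescence monitored over 40 h at 37 C.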
Test [5] in a line: qHTS RealTime-Glo MT Cell Viability Assay in HEK293 cells - 32 hour (AID 1224868). Further: nearly all actives have a fitted effect of over 50% in size. Further: potency means the concentration at half of the fitted maximal effect. The method in brief:
(§2)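 Cells + reagent dispensed (600 cells/well, HEK293) → 5 h at 37 C/5% CO2 → 23 nL compound in DMSO pinned → 40 h at 37 C → luminescence read at 0, 8, 16, 24, 32, 40 h.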

A short description of test [6]: A CellTox Green Cytotoxicity Assay to monitor cytotoxicity in HEK293 cells - 0 hour (AID 1224869). Further: nearly all actives have a fitted effect of over 50% in size. Put shortly: (§3)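 Nonlytic real-time cytotoxicity: HEK293 + CellTox Green reagent plated, 5 h preincubation, pintool compound addition (23 nL in DMSO), 37 C for 40 h, fluorescence measured at successive time points.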
The nature of test [7]: qHTS RealTime-Glo MT Cell Viability Assay in HepG2 cells - 40 hour (AID 1224870). Further: nearly all actives have a fitted effect of over 50% in size. Put shortly: (§4)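 HepG2 cells mixed with RealTime-Glo MT reagents (NanoLuc plus cell-permeant prosubstrate) were seeded at 600 cells/well, incubated 5 h at 37 C/5% CO2, then pinned with compounds in DMSO; nonlytic luminescence tracked viability during 40 h treatment.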
Test [8] in a line: A CellTox Green Cytotoxicity Assay to monitor cytotoxicity in HEK293 cells - 40 hour (AID 1224871). Further: nearly all actives have a fitted effect of over 45% in size. Further: potency means the concentration at half of the fitted maximal effect. Put shortly:
as §3

A short description of test [9]: qHTS RealTime-Glo MT Cell Viability Assay in HEK293 cells - 16 hour (AID 1224872). Further: nearly all actives have a fitted effect of over 50% in size. Further: potency means the concentration at half of the fitted maximal effect. The method in brief:
as §2

The nature of test [10]: qHTS RealTime-Glo MT Cell Viability Assay in HepG2 cells - 8 hour (AID 1224873). Further: nearly all actives have a fitted effect of over 55% in size. Put shortly:
as §4

The nature of test [11]: A CellTox Green Cytotoxicity Assay to monitor cytotoxicity in HepG2 cells - 16 hour (AID 1224876). Further: nearly all actives have a fitted effect of over 45% in size. Further: potency means the concentration at half of the fitted maximal effect. Put shortly:
(§5)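 Read-out is fluorescence of a cyanine dye excluded from live cells that stains DNA of dead HepG2 cells, with signal proportional to cytotoxicity. Plates were read at 0, 8, 16, 24, 32 and 40 h after compound addition.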

The nature of test [12]: qHTS RealTime-Glo MT Cell Viability Assay in HepG2 cells - 32 hour (AID 1224877). Further: nearly all actives have a fitted effect of over 55% in size. Put shortly:
as §1

Test [13] in a line: A CellTox Green Cytotoxicity Assay to monitor cytotoxicity in HepG2 cells - 24 hour (AID 1224878). Further: nearly all actives have a fitted effect of over 45% in size. Further: potency means the concentration at half of the fitted maximal effect. Put shortly: as §5
Test [14] in a line: A CellTox Green Cytotoxicity Assay to monitor cytotoxicity in HepG2 cells - 40 hour (AID 1224879). Further: nearly all actives have a fitted effect of over 40% in size. Further: potency means the concentration at half of the fitted maximal effect. Put shortly: as §5
Test [15] can be described thus: qHTS RealTime-Glo MT Cell Viability Assay in HEK293 cells - 0 hour (AID 1224880). Further: top concentration of the series differs between compounds; nearly all actives have a fitted effect of over 45% in size. The method in brief: (§6)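 Cells were seeded together with NanoLuc luciferase and a prosubstrate that viable cells reduce to a luciferase substrate. After a 5 h incubation at 37 C/5% CO2, compounds were added and luminescence was measured repeatedly during 40 h of treatment.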
Test [16] is described as follows: A CellTox Green Cytotoxicity Assay to monitor cytotoxicity in HEK293 cells - 32 hour (AID 1224881). Further: nearly all actives have a fitted effect of over 40% in size. Further: potency means the concentration at half of the fitted maximal effect. The method in brief: as §3
Test [17] is described as follows: A CellTox Green Cytotoxicity Assay to monitor cytotoxicity in HepG2 cells - 0 hour (AID 1224882). Further: nearly all actives have a fitted effect of over 35% in size. The method in brief:
as §5

Test [18] can be described thus: A CellTox Green Cytotoxicity Assay to monitor cytotoxicity in HepG2 cells - 32 hour (AID 1224883). Further: nearly all actives have a fitted effect of over 50% in size. Further: potency means the concentration at half of the fitted maximal effect. Put shortly:
as §5

A short description of test [19]: A CellTox Green Cytotoxicity Assay to monitor cytotoxicity in HEK293 cells - 24 hour (AID 1224875). Further: nearly all actives have a fitted effect of over 45% in size. The method in brief: as §3
A short description of test [20]: qHTS RealTime-Glo MT Cell Viability Assay in HEK293 cells - 40 hour (AID 1224874). Further: nearly all actives have a fitted effect of over 50% in size. Further: potency means the concentration at half of the fitted maximal effect. The note with it: RealTime-Glo luminescence; max response: stronger effect = lower value. Put shortly: as §6

Several values for one entry are separate records, joined by “and”; a condition that tells them apart may be missing. Equal values may be shown once. Inconclusive results are not listed. The source holds several records for some structures; these can differ, active in one and inactive in another. Activity calls are given as the source filed them. Unless noted, the call rests on the fitted dose curve; in most records, active means well fitted curve in the direction sought with a large enough effect in the repeat runs; inconclusive means weak or mixed curves; inactive means no such curve, though single readings can be large; an effect the other way counts as inactive or inconclusive.
On the % scale 0 is the no-effect control and ±100 the full control effect.

For the molecule `CN(C)CCOCCN(C)C`, the Potency result in [1], in test [2], in test [5], in [9] and in [15] was “inactive” in each case. Besides, the activity change, positive = activation in test [3] was -5.24% (inactive) and -0.172% (inactive). Also, the molecule was called inactive in test [4], in test [6], in test [7], in test [10], in [12] and in test [17]. Moreover, the Potency entry in test [8] is “inactive and 43.6 µM (active)”; in test [11], “inactive and 43.6 µM (active)”; in test [13], “inactive and 49 µM (active)”; in test [14], “inactive and 49 µM (active)”; in [16], “inactive and 49 µM (active)”; in [18], “inactive and 49 µM (active)”.

As for `CCCCCCCCCCCCc1ccccc1`, the Potency result in test [1], in [2], in [5], in test [8], in test [9] and in [19] was “inactive” throughout. Besides, the Potency entry in [11], in test [13], in test [14], in test [15], in [16] and in test [18] was “inactive” in each case. Also, in test [3], the activity change, positive = activation was 9.43% (inactive) and 1.83% (inactive). Besides, the call in test [4], in test [6], in [7], in [10], in [12] and in [17] was inactive.

Consider `C=C(C)C(=O)O[C@H]1C[C@@H]2CC[C@@]1(C)C2(C)C`, for which the Potency result in [1], in test [19], in [11] and in test [15] was “inactive” each time. The Potency in [2] was 4.83 µM (active) and inactive; in test [5], 15.4 µM (active) and inactive; in test [8] it was 12.2 µM (active) and inactive; in test [9], 15.4 µM (active) and inactive; in test [20], 15.4 µM (active); in [13] it was 4.87 µM (active) and inactive. The Potency was 7.71 µM (active) and inactive in [14]; 10.9 µM (active) and inactive in test [16]; 6.87 µM (active) and inactive in test [18]. Further, the activity change, positive = activation in test [3] is -82.3% (inactive) and 8.09% (inactive). In addition, the call in test [4], in [6], in [7], in test [10], in test [12] and in test [17] was inactive. The max response in test [20] is 2.39% (inactive).

`ON=C1CCCCC1`: the Potency result in test [1], in [2], in test [5], in test [8], in test [9] and in test [19] was “inactive” in each case. The Potency result in test [11], in test [13], in test [14], in test [15], in test [16] and in [18] was “inactive” throughout. In test [3], the activity change, positive = activation is -1.41% (inactive) and -1.15% (inactive). Also, the molecule was classed as inactive in test [4], in test [6], in test [7], in test [10], in test [12] and in test [17]. Also, in test [20], the max response is -0.0267% (inactive) and 0.158% (inactive).

`CCc1cccc(C)c1N`: the Potency result in test [1], in test [2], in [5], in test [8], in [9] and in test [19] was “inactive” in each case. The Potency result in test [11], in test [13], in test [14], in test [15], in test [16] and in test [18] was “inactive” in each case. Also, the activity change, positive = activation in [3] was -1.49% (inactive). For the same molecule, the molecule was called inactive in test [4], in [6], in test [7], in test [10], in [12] and in test [17]. The max response in [20] is 1.23% (inactive) and 1.97% (inactive).

In the case of `O=P(OC(CCl)CCl)(OC(CCl)CCl)OC(CCl)CCl`, the Potency result in test [1], in test [8], in test [19], in [11], in [13] and in test [14] was “inactive” in each case. Besides, the Potency entry in [15], in test [16] and in test [18] was “inactive” each time. In addition, the Potency in test [2] was 48.3 µM (active) and 54.5 µM (active); in test [5], 24.4 µM (active) and 49 µM (active); in [20], 21.8 µM (active) and 49 µM (active). Moreover, the activity change, positive = activation in test [3] is -54.2% (inactive) and -40.7% (inactive). The call in [4], in test [6], in test [7], in test [10], in test [12] and in test [17] was inactive.

The values above are taken from PubChem BioAssay (Tox21).
